Tests used:
Experiment in all cases: log2 ratio of Biotin-Ahx-Ub-VS probe labelling (fragment/DMSO); higher = less target engagement (more negative = stronger competition), active = hit call of the paper (q ≤ 0.05, log2 ratio ≤ -1)
Conditions in all cases: compound concentration: 200 uM; treatment time: 3 h
USP34 = USP34 (UniProt Q70CQ2)
Procedure, shortened: (§1)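 Average log2 ratios of fragment over vehicle were obtained by unpaired t-test from global-median-normalised Spectronaut label-free quantities. Proteins with ≥2 unique peptides were included. HEK293T lysate (495 µg per sample) was treated in triplicate with fragment at 200 µM or vehicle for 3 h, then with Biotin-Ahx-Ub-VS at 0.5 µM final for 1 h, and labelled DUBs were NeutrAvidin-enriched and run by diaPASEF LC-MS/MS.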

USP36 = target: T1, USP36 (UniProt Q9P275)
T1 sequence (whole entry): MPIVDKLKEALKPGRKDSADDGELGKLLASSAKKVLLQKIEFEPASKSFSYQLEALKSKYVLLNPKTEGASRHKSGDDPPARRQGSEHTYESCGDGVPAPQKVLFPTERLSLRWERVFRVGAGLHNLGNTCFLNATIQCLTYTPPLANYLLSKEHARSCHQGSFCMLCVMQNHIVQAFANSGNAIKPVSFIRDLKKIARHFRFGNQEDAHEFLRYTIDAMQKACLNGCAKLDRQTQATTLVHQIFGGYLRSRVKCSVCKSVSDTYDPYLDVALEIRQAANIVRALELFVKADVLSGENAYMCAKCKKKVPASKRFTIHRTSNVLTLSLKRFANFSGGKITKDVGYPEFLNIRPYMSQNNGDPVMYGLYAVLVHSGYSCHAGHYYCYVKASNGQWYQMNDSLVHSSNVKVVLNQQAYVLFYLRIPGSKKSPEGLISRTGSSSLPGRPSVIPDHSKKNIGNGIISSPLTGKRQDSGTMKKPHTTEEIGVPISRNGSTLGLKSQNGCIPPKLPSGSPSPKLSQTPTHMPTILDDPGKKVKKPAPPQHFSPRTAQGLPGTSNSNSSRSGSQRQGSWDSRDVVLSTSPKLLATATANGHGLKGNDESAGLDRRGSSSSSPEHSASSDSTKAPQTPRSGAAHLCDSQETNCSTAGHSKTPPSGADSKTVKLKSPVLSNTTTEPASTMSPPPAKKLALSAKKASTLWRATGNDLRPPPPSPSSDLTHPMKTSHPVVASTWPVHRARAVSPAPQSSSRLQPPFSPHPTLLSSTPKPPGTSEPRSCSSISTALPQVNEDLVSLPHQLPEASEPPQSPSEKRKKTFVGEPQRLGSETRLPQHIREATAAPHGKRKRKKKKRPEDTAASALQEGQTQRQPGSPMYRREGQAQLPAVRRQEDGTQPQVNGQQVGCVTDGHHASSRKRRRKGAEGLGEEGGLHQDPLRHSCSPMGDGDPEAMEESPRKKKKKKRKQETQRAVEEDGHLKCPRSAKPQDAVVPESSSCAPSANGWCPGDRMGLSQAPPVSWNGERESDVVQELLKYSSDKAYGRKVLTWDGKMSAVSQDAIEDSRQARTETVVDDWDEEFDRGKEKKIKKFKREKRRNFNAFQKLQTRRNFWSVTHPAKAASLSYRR
Procedure, shortened: as §1

USP38 = target: T2, USP38 (UniProt Q8NB14)
T2 sequence (whole entry): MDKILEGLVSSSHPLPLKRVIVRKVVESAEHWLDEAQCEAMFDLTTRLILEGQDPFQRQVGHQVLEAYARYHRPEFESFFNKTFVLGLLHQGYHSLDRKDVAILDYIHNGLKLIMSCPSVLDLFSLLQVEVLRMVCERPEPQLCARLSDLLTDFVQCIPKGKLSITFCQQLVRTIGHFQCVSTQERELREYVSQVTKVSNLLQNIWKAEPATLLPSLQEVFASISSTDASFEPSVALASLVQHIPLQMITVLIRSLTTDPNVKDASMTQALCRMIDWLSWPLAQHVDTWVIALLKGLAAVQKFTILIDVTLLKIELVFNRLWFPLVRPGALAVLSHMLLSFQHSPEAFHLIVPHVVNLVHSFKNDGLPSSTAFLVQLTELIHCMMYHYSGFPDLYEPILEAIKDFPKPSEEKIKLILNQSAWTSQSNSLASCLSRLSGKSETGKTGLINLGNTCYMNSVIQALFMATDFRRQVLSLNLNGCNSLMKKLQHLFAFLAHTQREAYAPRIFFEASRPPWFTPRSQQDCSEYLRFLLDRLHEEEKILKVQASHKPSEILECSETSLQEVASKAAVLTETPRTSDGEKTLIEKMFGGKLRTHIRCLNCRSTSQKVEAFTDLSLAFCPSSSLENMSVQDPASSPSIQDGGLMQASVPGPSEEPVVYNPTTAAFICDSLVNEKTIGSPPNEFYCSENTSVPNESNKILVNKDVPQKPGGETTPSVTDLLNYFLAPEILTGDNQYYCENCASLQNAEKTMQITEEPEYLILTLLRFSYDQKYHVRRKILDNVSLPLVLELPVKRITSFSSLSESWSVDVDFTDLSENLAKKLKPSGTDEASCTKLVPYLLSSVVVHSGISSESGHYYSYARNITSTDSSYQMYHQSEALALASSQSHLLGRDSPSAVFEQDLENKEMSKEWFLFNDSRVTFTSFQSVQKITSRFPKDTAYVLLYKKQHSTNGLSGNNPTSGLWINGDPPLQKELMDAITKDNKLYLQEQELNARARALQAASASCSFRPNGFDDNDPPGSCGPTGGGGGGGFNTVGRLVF
Procedure, shortened: as §1

USP39 = target: T3, USP39 (UniProt Q53GS9)
T3 sequence (whole entry): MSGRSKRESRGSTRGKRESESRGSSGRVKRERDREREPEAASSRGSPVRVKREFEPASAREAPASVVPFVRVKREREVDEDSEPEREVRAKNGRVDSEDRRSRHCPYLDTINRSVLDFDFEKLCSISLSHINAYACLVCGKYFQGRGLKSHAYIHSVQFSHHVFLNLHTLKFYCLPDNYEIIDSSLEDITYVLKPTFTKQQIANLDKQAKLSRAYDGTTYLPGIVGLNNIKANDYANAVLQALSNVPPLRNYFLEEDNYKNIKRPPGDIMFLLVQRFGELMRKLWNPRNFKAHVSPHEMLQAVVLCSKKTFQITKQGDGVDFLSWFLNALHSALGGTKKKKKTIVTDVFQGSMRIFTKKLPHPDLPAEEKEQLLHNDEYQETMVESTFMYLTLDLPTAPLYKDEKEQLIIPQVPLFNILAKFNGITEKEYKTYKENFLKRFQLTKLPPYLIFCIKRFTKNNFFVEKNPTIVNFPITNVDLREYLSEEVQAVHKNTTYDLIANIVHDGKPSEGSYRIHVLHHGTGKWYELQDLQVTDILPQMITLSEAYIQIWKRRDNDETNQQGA
Procedure, shortened: as §1

USP4 = target: T4, USP4 (UniProt Q13107)
T4 sequence (whole entry): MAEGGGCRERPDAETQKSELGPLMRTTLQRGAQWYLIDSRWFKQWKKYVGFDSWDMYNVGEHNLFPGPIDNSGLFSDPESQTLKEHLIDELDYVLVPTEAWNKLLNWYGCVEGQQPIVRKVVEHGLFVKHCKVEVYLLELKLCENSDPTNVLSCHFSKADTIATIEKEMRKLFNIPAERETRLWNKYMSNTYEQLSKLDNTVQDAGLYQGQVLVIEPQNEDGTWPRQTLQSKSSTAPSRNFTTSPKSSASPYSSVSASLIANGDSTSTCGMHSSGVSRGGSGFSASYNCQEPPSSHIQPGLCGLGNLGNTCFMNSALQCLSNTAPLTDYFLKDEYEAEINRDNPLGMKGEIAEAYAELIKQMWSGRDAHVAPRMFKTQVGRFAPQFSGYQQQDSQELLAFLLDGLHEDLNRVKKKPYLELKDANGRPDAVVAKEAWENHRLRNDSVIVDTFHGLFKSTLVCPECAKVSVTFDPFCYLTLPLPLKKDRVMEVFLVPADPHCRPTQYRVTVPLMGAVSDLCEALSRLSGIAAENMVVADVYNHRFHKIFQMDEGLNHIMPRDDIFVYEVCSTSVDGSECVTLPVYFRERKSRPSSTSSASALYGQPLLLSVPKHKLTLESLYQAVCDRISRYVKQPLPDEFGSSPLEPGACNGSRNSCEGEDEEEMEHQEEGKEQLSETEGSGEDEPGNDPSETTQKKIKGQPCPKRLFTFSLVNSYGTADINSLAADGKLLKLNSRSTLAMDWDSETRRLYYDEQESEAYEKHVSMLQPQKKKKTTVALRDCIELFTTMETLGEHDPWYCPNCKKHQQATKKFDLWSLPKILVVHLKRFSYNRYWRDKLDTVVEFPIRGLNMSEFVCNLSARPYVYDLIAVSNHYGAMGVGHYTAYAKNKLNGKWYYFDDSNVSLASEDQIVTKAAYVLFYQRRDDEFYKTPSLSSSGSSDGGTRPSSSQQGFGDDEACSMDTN
Procedure, shortened: as §1

Measured: log2 ratio of Biotin-Ahx-Ub-VS probe labelling

USP34, sequence (Q70CQ2 whole entry, the tested form may be a part): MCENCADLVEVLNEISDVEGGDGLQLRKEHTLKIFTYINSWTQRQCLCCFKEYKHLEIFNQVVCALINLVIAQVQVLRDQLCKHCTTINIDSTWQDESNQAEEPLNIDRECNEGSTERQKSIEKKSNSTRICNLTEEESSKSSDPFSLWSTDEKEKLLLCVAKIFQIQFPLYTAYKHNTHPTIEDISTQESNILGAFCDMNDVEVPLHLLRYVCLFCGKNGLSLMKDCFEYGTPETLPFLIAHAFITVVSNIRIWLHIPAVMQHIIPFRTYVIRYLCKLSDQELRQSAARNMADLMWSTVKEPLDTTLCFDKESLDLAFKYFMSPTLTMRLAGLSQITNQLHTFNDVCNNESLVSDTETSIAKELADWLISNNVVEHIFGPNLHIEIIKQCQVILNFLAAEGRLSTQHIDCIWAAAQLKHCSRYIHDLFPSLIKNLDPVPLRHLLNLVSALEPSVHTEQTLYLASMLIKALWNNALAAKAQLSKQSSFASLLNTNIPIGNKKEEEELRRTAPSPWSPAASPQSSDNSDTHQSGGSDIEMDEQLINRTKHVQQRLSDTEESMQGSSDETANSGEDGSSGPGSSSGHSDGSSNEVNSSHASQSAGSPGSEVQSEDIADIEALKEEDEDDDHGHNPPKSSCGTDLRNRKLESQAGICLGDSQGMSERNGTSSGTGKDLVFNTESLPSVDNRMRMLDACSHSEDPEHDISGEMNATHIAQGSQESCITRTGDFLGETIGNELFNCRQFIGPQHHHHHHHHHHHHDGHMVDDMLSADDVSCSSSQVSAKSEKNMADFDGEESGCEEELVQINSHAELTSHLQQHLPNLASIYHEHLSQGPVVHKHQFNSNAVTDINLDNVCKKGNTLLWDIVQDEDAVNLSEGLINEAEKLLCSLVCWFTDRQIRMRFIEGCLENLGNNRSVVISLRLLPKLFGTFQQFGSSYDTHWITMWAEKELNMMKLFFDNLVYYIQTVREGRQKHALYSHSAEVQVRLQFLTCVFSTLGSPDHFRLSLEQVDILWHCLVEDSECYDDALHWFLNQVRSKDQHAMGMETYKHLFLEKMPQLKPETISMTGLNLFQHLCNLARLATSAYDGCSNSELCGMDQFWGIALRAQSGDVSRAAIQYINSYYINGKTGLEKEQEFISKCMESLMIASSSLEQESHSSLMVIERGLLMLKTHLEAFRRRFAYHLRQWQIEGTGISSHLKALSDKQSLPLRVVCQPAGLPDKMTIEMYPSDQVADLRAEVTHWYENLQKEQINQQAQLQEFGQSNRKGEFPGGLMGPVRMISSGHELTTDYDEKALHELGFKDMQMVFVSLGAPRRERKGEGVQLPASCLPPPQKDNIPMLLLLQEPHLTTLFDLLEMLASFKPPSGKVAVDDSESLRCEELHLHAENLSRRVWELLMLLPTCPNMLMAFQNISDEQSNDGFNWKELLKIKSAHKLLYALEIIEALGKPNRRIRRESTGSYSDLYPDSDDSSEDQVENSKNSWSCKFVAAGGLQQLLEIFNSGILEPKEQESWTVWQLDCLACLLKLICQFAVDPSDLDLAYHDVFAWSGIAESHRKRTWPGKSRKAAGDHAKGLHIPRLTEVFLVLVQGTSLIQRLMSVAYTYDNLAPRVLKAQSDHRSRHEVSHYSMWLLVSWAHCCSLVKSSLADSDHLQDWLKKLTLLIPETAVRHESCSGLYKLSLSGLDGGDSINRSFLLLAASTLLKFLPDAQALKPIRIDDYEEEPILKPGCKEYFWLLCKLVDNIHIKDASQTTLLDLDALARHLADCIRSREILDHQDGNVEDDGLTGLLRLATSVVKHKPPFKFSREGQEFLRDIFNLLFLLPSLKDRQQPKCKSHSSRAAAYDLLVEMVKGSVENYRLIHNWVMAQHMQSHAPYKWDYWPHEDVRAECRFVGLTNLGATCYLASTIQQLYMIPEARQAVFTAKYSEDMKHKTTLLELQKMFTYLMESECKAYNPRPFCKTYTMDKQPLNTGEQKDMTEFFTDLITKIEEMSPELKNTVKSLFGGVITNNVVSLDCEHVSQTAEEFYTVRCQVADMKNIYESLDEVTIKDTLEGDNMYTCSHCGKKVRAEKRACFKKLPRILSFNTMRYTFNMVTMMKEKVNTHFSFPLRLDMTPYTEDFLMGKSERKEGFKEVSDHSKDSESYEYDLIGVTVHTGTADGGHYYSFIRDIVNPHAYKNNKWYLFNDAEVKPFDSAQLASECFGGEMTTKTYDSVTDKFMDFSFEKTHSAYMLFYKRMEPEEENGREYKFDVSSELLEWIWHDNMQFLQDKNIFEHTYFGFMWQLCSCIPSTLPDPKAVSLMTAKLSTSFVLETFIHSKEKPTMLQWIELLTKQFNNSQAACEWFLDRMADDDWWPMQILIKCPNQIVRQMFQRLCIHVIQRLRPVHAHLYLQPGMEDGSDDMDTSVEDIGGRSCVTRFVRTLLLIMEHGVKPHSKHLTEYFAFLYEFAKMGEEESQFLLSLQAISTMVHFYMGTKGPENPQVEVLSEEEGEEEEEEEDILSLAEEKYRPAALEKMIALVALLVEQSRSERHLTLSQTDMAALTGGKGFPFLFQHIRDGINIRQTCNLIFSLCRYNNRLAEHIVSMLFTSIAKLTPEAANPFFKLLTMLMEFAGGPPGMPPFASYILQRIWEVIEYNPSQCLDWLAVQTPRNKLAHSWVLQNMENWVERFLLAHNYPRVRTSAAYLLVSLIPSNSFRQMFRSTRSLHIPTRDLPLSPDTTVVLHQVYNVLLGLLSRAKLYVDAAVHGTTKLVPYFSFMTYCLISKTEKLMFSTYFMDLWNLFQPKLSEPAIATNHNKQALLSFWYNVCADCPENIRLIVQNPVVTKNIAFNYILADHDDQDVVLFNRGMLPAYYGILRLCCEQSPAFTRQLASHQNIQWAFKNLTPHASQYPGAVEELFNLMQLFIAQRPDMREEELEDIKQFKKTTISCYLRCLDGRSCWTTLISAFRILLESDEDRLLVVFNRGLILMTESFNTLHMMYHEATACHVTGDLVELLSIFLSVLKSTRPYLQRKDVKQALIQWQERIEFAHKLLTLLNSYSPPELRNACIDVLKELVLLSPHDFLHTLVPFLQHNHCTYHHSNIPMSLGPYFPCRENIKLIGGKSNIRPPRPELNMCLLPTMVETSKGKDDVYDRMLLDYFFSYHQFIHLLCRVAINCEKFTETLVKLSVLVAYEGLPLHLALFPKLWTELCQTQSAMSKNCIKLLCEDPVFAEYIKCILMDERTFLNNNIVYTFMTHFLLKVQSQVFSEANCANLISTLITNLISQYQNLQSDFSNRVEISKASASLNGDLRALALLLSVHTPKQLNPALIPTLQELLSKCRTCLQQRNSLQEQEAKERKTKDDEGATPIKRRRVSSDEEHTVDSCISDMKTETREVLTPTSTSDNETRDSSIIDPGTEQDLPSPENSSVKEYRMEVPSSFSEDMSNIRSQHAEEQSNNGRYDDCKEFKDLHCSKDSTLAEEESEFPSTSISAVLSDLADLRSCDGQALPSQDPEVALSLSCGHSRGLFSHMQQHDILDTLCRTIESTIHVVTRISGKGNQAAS

Cc1cnc2[nH]cc(CCNC(=O)CCl)c2c1
inactive: USP34 -0.162 | USP36 -0.31 | USP38 0.0877 | USP39 0.144 | USP4 -0.338

From the supplement of paper PMC11732987, “Enantioselective OTUD7B fragment discovery through chemoproteomics screening and high-throughput optimisation” (Communications Chemistry, 2025)
